Measured values published in the OligoGym collection.

Molecular target: CREB5
Test: pooled miR-30 sensor sort-seq; sequence = guide strand
Conditions: shRNA
Further: reference of the scale not given here.

Sequence	sensor-assay potency score (higher = more potent)
TTATGTGTTAACAACAACTGTT	-0.0254
TTTAATGACAAACTCAACTTAC	-0.383
TTAGATATCCTTGTGATTCTTT	0.29
TTTAAAAACAAGTAGATCCTAC	0.376

Molecular target: CREG1
Test: as above
Conditions: shRNA

Sequence	sensor-assay potency score (higher = more potent)
TAGAAATAGGGCACGCCGCTGC	-0.314
TTCACCTTGGTCACAGTTCCTG	-0.406
ATATTGGTTATATTCAACTTAG	-1.21
TTGTGGATCAAATCCATGTTTC	-1.13
TTTGTGGATCAAATCCATGTTT	-0.755
TTTCTTGCAGAAGTTGGTCTGT	0.391
TGGTCCACCAAAGTAGTCCAGG	-1.37
TCCAATAACAGGTCAACTCTAT	-0.715
TCACCTTGGTCACAGTTCCTGA	-0.428
TTCTTGCAGAAGTTGGTCTGTG	-0.659
TTTGCAATATCCATTTCTGTTT	-1.42
